Screening data as filed in PubChem BioAssay.
A selection: hits, their analogues and other compounds. The true share with any hit is near 3.5%.
NS1 function inh: qHTS Assay for Inhibitors of Influenza NS1 Protein Function. Potency, µM (series often up to 46.1 µM), for the others: top-dose activity, positive = more growth. hit rate 0.4% among 270,000; calls by dose curve; further: actives are rising curves; nearly all actives have a fitted effect of over 50% in size
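Compounds were scored for reversing the slow growth caused by influenza A NS1 in S. cerevisiae, measured by optical density at 600 nm. Assay medium contained 2% galactose at pH 6.0; NS1-free yeast of the same strain were the positive control.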
Sm TGR inh: qHTS Assay for the Inhibitors of Schistosoma Mansoni Peroxiredoxins; Schistosoma mansoni thioredoxin glutathione reductase (TGR), Q962Y6; purified TGR, DTNB reduction, TNB absorbance 405 nm; Potency, µM (top dose mostly 114 µM), inactives show at the highest dose activity change, negative = inhibition, usual class: inhibitors; hit rate 3% among 360,000; further: on the % scale 0 is the no-effect control and ±100 the full control effect; nearly all actives have a fitted effect of over 60% in size
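First, TGR (20 nM dispensed) and NADPH were mixed with compound. Second, a 15 min room-temperature incubation followed. Third, further NADPH and then DTNB were added to start the reaction. Finally, TNB absorbance was monitored kinetically.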
LmPK inhibitor: qHTS Assay for Inhibitors of Leishmania Mexicana Pyruvate Kinase (LmPK) | hit rate 0.37% among 290,000 | purified LmPK, Kinase-Glo ATP luminescence, 1 h | Potency, µM (top dose mostly 57.5 µM), inactives show at the highest dose activity change, negative = inhibition, actives largely listed as inhibitors | Q27686; further: on the % scale 0 is the no-effect control and ±100 the full control effect
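qHTS format; LmPK 0.1 nM; substrates PEP 0.5 mM and ADP 0.1 mM. One-hour room-temperature incubation, then coupled luciferase luminescence; 0.5 nM enzyme wells mark activation.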
RE007 growth inh: qHTS Assay for Inhibitors of the HIV-1 protein Vpr; S. pombe RE007 Vpr strain, BacTiter-Glo ATP luminescence, 24 h; Potency, µM (series often up to 92.2 µM), for inactives: at the highest dose activity change, negative = less growth, hits mostly inhibitors; hit rate 0.21% among 360,000; AID 651644, 2012; active means well fitted falling curve with a large enough effect; inconclusive means small, poorly fitted or top-dose-only effect; inactive means no such curve, though single readings can be large or run the other way; further: on the % scale 0 is the no-effect control and ±100 the full control effect; nearly all actives have a fitted effect of over 50% in size
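Fission yeast RE007 carrying one integrated HIV-1 vpr copy, seeded at OD 0.01 in PMG+AL medium with 23 nL pinned compound. Grown 24 h at 30 degrees; viability read by BacTiter-Glo luminescence after 5 min.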
Giardia FBPA inh-1: qHTS Assay for Inhibitors of Fructose-1,6-bisphosphate Aldolase from Giardia Lamblia; A8B2U2; purified Giardia FBPA; Potency, µM (highest dose often 59.6 µM), inactives show top-dose activity, negative = inhibition, most hits filed as inhibitors; hit rate 0.71% among 290,000; further: on the % scale 0 is the no-effect control and ±100 the full control effect; nearly all actives have a fitted effect of over 55% in size
Target sequence (A8B2U2 whole entry, looked up): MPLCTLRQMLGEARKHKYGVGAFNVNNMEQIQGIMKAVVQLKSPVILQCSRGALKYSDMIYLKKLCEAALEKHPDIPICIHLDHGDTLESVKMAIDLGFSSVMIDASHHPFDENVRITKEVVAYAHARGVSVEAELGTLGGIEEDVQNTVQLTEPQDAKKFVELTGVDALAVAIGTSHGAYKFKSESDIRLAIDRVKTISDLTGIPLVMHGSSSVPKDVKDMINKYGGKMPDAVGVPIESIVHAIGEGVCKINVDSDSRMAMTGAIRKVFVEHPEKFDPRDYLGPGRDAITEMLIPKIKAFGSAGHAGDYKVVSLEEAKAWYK
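40 nM FBPA preincubated 10 min at RT with compound (up to 57.5 uM final), then substrate plus GAPDH/TPI/NAD/arsenate coupling and diaphorase/resazurin added. Fluorescence read after 20 min at RT, 525/598 nm.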
Tb PYK inh: qHTS of Trypanosoma Brucei Inhibitors; Potency, µM (titrated, usually from 76.8 µM), without a hit: top-dose activity, negative = inhibition, most hits filed as inhibitors; hit rate 0.12% among 410,000; pyruvate kinase (Trypanosoma brucei), Q57TT1; TbPYK enzyme, Kinase-Glo Plus ATP luminescence, 45 min; further: on the % scale 0 is the no-effect control and ±100 the full control effect; nearly all actives have a fitted effect of over 50% in size
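TbPYK + substrate in 50 mM TEA pH 7.2, 100 mM KCl, 10 mM MgCl2, 0.05% BSA, 0.01% Tween-20; cpd pinned; ADP 130 uM final; 45 min RT; Kinase-Glo Plus 10 min; luminescence endpoint.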
Giardia growth: qHTS Assay for Inhibitors of Fructose-1,6-bisphosphate Aldolase from Giardia Lamblia: Giardia lamblia growth inhibition | shares compounds with Giardia FBPA inh-1 | Giardia lamblia trophozoite growth inhibition | Potency, µM (titrated, usually from 57.5 µM), without a hit: top-dose activity change, negative = inhibition, usual class: inhibitors | hit rate 5% among 1,500;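 further: trophozoites exposed to compound for 48 h at 37 °C; on the % scale 0 is the no-effect control and ±100 the full control effect; nearly all actives have a fitted effect of over 70% in size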
Mammalian tox: qHTS Assay for Inhibitors of Fructose-1,6-bisphosphate Aldolase from Giardia Lamblia: Mammalian cellular toxicity; shares compounds with Giardia FBPA inh-1; mammalian cell viability counter-screen, qHTS; Potency, µM (top dose mostly 57.5 µM), for inactives: at the highest dose viability change, negative = toxicity, hits mostly inhibitors; hit rate 4% among 1,500; AID 2786, 2010;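 further: Chinese hamster ovary cells used as mammalian cytotoxicity surrogate; viability measured as cellular ATP by luminescence; compound exposure lasted 48 h before reading; on the % scale 0 is the no-effect control and ±100 the full control effect; nearly all actives have a fitted effect of over 60% in size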
Giardia FBPA inh-2: qHTS Assay for Inhibitors of Fructose-1,6-bisphosphate Aldolase from Giardia Lamblia: Primary screen confirmation | AID 2787, 2010 | hit rate 5% among 1,500 | shares compounds with Giardia FBPA inh-1 | Potency, µM (top dose mostly 57.5 µM), inactives show at the highest dose activity change, negative = inhibition, hits mostly inhibitors | purified Giardia aldolase enzyme activity, qHTS; further: on the % scale 0 is the no-effect control and ±100 the full control effect; nearly all actives have a fitted effect of over 45% in size
Rabbit FBPA inh: qHTS Assay for Inhibitors of Fructose-1,6-bisphosphate Aldolase from Giardia Lamblia: Rabbit FBPA Selectivity; shares compounds with Giardia FBPA inh-1; Rabbit muscle FBPA enzyme inhibition, selectivity counter-screen; Potency, µM (series often up to 57.5 µM), without a hit: at the top dose activity, negative = inhibition, hits mostly inhibitors; hit rate 4% among 1,500; AID 2794, 2010; further: on the % scale 0 is the no-effect control and ±100 the full control effect; nearly all actives have a fitted effect of over 60% in size
Target sequence (P00883 whole entry, looked up): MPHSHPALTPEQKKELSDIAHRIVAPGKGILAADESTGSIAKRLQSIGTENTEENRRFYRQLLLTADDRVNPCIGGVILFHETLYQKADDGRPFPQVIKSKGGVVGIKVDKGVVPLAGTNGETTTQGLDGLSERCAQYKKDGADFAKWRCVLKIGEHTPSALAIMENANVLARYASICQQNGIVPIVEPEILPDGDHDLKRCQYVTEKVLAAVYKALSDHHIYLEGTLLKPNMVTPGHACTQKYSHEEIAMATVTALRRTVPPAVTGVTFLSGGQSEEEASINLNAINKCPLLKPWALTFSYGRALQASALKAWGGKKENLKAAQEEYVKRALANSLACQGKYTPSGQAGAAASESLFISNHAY
GAPDH coupling: qHTS Assay for Inhibitors of Fructose-1,6-bisphosphate Aldolase from Giardia Lamblia: Coupling assay counterscreen confirmation. hit rate 6% among 1,500. Potency, µM (series often up to 57.5 µM), without a hit: top-dose activity change, negative = inhibition, most hits filed as inhibitors. GAPDH coupling enzyme counterscreen, biochemical, qHTS. shares compounds with Giardia FBPA inh-1; further: on the % scale 0 is the no-effect control and ±100 the full control effect; nearly all actives have a fitted effect of over 55% in size
An asterisk follows results filed as active; [ ] = another dose, or the depositor's remark. Unless noted, the call rests on the fitted dose curve; in most records, active means well fitted curve in the direction sought with a large enough effect; inconclusive means small, poorly fitted or top-dose-only effect, or another doubt; inactive means no such curve, though single readings can be large; an effect the other way counts as inactive or inconclusive. Potency means the concentration at half of the fitted maximal effect.

For O=C(N/N=C/c1c(O)n(-c2ccccc2)c(=S)[nH]c1=O)c1ccccc1 the results were NS1 function inh 0%, Sm TGR inh 4%, LmPK inhibitor -2%, RE007 growth inh -3%, Giardia FBPA inh-1 -16%, Tb PYK inh -19%, Giardia growth 4%[38.3 µM], Mammalian tox 1%, Giardia FBPA inh-2 inconclusive, Rabbit FBPA inh -17% and GAPDH coupling inconclusive.
COc1cccc(NC(=S)Nc2ccc(O)cc2)c1 was read as NS1 function inh -2%, Sm TGR inh inconclusive, LmPK inhibitor 3%, RE007 growth inh -9%, Giardia FBPA inh-1 18µM*, Tb PYK inh -17%, Giardia growth 19%, Mammalian tox 2%, Giardia FBPA inh-2 -24%, Rabbit FBPA inh -15% and GAPDH coupling -19%.
For N#C/C(=C/c1ccco1)C(N)=S the results were NS1 function inh 10%, Sm TGR inh -1%, LmPK inhibitor 6%, RE007 growth inh -15%, Giardia FBPA inh-1 16µM*, Tb PYK inh 0%, Giardia growth inconclusive, Mammalian tox 6%, Giardia FBPA inh-2 2%, Rabbit FBPA inh 2% and GAPDH coupling 6%.
`O=C(O)CNC(=O)CC1S/C(=N/N=C2\CSC(=O)N2)NC1=O` (stereo not drawn) gave NS1 function inh 2%, Sm TGR inh 1%, LmPK inhibitor 27%, RE007 growth inh 10%, Giardia FBPA inh-1 5.6µM*, Tb PYK inh -2%, Giardia growth 13%[38.3 µM], Mammalian tox 4%, Giardia FBPA inh-2 -10%, Rabbit FBPA inh 8% and GAPDH coupling -8%.
`CCOc1ccccc1CNC(=O)c1cc2n(n1)CCCN(Cc1ccc(C)cc1)C2=O` gave Sm TGR inh 9% and Tb PYK inh -1%.
Screening Oc1ccc2c3c1O[C@H]1c4[nH]c5c(c4C[C@@]4(O)[C@@H](C2)N(CC2CC2)CC[C@]314)C[C@@]1(O)[C@H]2Cc3ccc(O)c4c3[C@@]1(CCN2CC1CC1)[C@H]5O4 returned NS1 function inh 18% and Giardia FBPA inh-1 -7%.
For Cc1cc(Sc2nc(N)ncc2[N+](=O)[O-])ncn1 the results were Sm TGR inh 2.2µM*, LmPK inhibitor 0%, RE007 growth inh 7%, Giardia FBPA inh-1 18µM*, Tb PYK inh 11%, Giardia growth -6%[10.4 µM], Mammalian tox inconclusive, Giardia FBPA inh-2 1%, Rabbit FBPA inh 15% and GAPDH coupling 0%.
NC(=S)NNc1ccc(Cl)c(Cl)c1 was read as NS1 function inh -63%, Sm TGR inh 2µM*, LmPK inhibitor 0%, RE007 growth inh 11µM*, Giardia FBPA inh-1 13µM*, Tb PYK inh -13%, Giardia growth 13%, Mammalian tox -10%, Giardia FBPA inh-2 -15%, Rabbit FBPA inh 3% and GAPDH coupling -6%.
CCC(Cc1c(I)cc(I)c(O)c1I)C(=O)O (stereo not drawn) was read as Tb PYK inh -19%.
CC(=O)NC(=S)Nc1ccc(NC(=O)c2cccs2)cc1 was read as NS1 function inh -5%, Sm TGR inh -30%, LmPK inhibitor -5%, RE007 growth inh 10%, Giardia FBPA inh-1 -4% and Tb PYK inh -7%.
`COc1cccc(C(=O)COC(=O)c2cccs2)c1` gave NS1 function inh 4%, Sm TGR inh 0%, LmPK inhibitor -13%, RE007 growth inh -26% and Tb PYK inh -3%.
`Cc1cccc(C)c1OCCCn1ccnc1` gave NS1 function inh inconclusive, Sm TGR inh 8%, LmPK inhibitor -9%, RE007 growth inh 3%, Giardia FBPA inh-1 22µM*, Tb PYK inh -2%, Giardia growth 9%, Mammalian tox 33%, Giardia FBPA inh-2 7%, Rabbit FBPA inh 3% and GAPDH coupling 17%.
For O=C1C[C@H]2OCC=C3CN4CC[C@@]5(C(=O)O)[C@H](N1)C2[C@H]3C[C@H]45 (stereo partly drawn) the results were NS1 function inh 1%.
`Cc1ccc(-c2nnc(Nc3ccc(O)cc3)c3ccccc23)cc1S(=O)(=O)NC(C)(C)CO` gave Sm TGR inh -20% and Tb PYK inh -1%.
`CS(=O)(=O)c1ccc(-n2nnc3ccccc32)c([N+](=O)[O-])c1` gave NS1 function inh 22%, Sm TGR inh -1%, LmPK inhibitor 5%, RE007 growth inh -7%, Giardia FBPA inh-1 -10% and Tb PYK inh -4%.
Screening CSC1=NS(=O)(=O)c2c(C)nn(C)c2S1 returned NS1 function inh -1%, Sm TGR inh inconclusive, LmPK inhibitor 29%, RE007 growth inh -6%, Giardia FBPA inh-1 16µM*, Tb PYK inh 2.5µM*, Giardia growth 30%, Mammalian tox 9%, Giardia FBPA inh-2 -3%, Rabbit FBPA inh 40µM* and GAPDH coupling inconclusive.
